This is a sample that favours compounds with a hit; in the whole collection about 4% have one here.
HIF-2a block = inhibitors of HIF-2a; 786-0 RCC cells HIF-2a reporter, luciferase luminescence, overnight; inhibition, % at 18.8 µM; 360,000 tested, 0.72% active; AID 624352;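 active = inhibition of the luminescence signal of 40% or more relative to plate controls, in a single-dose primary screen at 18.75 µM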
TROY NFkB inh = TROY signaling inhibition | Q293 LMP1-TROYcd NF-kB luciferase reporter, 4 h | inhibition, % at 10 µM | 360,000 tested, 0.98% active | AID 1347056;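 active = compounds whose plate-normalised and pattern-corrected inhibition of the luciferase reporter signal at the single screening dose is 50% or more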
Peg3 prom inh = inhibitors of Peg3 promoter; HeLa PEG-Prom luciferase reporter, luminescence, overnight; inhibition, % at 20 µM; 360,000 tested, 1.7% active; AID 588405;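 active = inhibition of at least 50% at 20 µM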
CF NFkB inh = cystic fibrosis NF-kB activation inhibition. inhibition, % at 5 µM. KKLEB NF-kB-GFP reporter, PAF-induced, GFP fluorescence overnight. 360,000 tested, 0.86% active;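 active = at least 50% inhibition at 5 µM, scaled per plate between neutral and stimulator controls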;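 note: PAF is a Pseudomonas aeruginosa culture filtrate used as stimulus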
KKLEB tox = CF airway cell cytotoxicity counter-screen | 360,000 tested, 0.36% active | KKLEB CF airway cells viability, ATPlite luminescence, overnight; active compounds read low; cells stimulated with P. aeruginosa culture filtrate | AID 602141 | activity change (cytotoxicity), % at 5 µM;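 active = corrected activity change at or below -50% at 5 µM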
TWEAK-Fn14 inh = blocks TWEAK-Fn14 interaction in a reporter cell assay; TWEAK-stimulated Fn14 reporter cells, luciferase luminescence, 8 h; inhibition, % at 10 µM; 360,000 tested, 2% active; in the data active = inhibition above about 50%
CF NFkB conf = confirmation of cystic fibrosis induced NF-kB inhibitors. shares compounds with CF NFkB inh. inhibition, % at 5 µM. KKLEB CF airway cells, PAF-induced NF-kB-GFP fluorescence, overnight. 1,300 tested, 64% active; in the data active = inhibition above about 40%;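 note: stimulus PAF is a Pseudomonas aeruginosa filtrate and not platelet activating factor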
Numbers stand for hits; n = inactive; x = no result shown.

SMILES | HIF-2a block | TROY NFkB inh | Peg3 prom inh | CF NFkB inh | KKLEB tox | TWEAK-Fn14 inh | CF NFkB conf
Cc1ccc(C(=O)/C=C/c2ccc(F)cc2)o1 | n | n | n | n | n | n | x
O=S(=O)(c1cccc(-c2nnc(SCc3nc4ccccc4s3)o2)c1)N1CCOCC1 | n | n | n | n | n | n | x
COc1ccc(OC(=O)COc2ccccc2C)cc1 | n | n | n | n | n | n | x
CCOC(=O)Nc1nc(-c2ccccc2)c(C(=O)c2ccccc2)s1 | n | n | n | 53.1 | n | n | 77.2
CN(C)C(=O)CCc1ccc2c3c([nH]c2c1)[C@]1(CCC2CCCC2)[C@@H](C(=O)N2CCOCC2)C[C@H](CC(=O)NCCC2=CCCCC2)C(=O)N1CC3 | n | n | n | n | n | n | x
Cc1cc(N2CCN(c3ccc(C(F)(F)F)cc3[N+](=O)[O-])CC2)c2ccccc2n1 | n | n | n | n | n | n | x
COc1ccccc1NS(=O)(=O)c1ccc(-c2cnc(C3CC3)o2)cc1 | n | n | n | 54 | n | n | 71
Cc1nc(Nc2ccc(F)cc2)nc(Nc2ccc(F)cc2)c1[N+](=O)[O-] | n | n | n | n | n | n | x
COc1ccc(-c2cc(NC=O)c3ncc(-c4ccc(C(C)=O)cc4)n3c2)cc1OC | n | n | 68 | 50 | n | n | n
c1nc(N2CCOCC2)c2c3c(sc2n1)CCCC3 | n | n | n | 55 | n | n | 70
COCc1cc(=O)[nH]c(SCCS(=O)(=O)c2ccc(Cl)cc2Cl)n1 | n | n | n | 100.0 | n | 55.4 | n
O=c1cc(-c2ccccc2Cl)oc2cc(O)cc(O)c12 | n | n | n | 66.5 | n | n | 76.9
CN(C)c1ccc(C(C(=O)NC2CCCCC2)N(Cc2ccco2)C(=O)c2snc(C(N)=O)c2N)cc1 (stereo not drawn) | n | n | n | 88 | n | n | 79
CNc1ccc(Br)cc(C(=O)/C=C/c2cccc(OC)c2OC)c1=O | n | n | n | n | n | n | x
CCC(=O)O[C@]1(C(=O)CCl)[C@@H](C)C[C@H]2[C@@H]3CCC4=CC(=O)C=C[C@]4(C)[C@@]3(F)[C@@H](O)C[C@@]21C | n | n | n | 77.2 | n | n | n
CCOc1ccc(/C=N/NC(=O)c2[nH]c3ccc(C)cc3c2C)cc1 | n | n | n | n | n | n | x
CC1(O)CC(c2ccc(Cl)cc2)=NN1C(=O)c1ccc(Cl)cc1 (stereo not drawn) | n | n | n | 58.1 | n | n | 76.0
CCOc1ccccc1C(=O)NCC(=O)N1CCN(Cc2ccc3c(c2)OCO3)CC1 | n | n | n | 74.2 | n | n | n
O=C(COC(=O)c1ccc2ncsc2c1)Nc1ccc(OC(F)(F)F)cc1 | n | n | n | 52 | n | n | n
C=CC[C@@H](CC(=O)N(CCO)Cc1ccccc1)C(=O)N[C@H](COC(=O)[C@@H](CC=C)Cc1ccc(F)cc1)c1ccccc1 | n | n | n | n | n | n | x
COc1ccc(-c2oc(=O)n(C)c2-c2ccc(OC)cc2)cc1 | n | n | n | n | n | n | x
COc1cc(-c2cnc3c(NC=O)cc(-c4ccc(C)cc4)cn23)cc(OC)c1OC | n | n | n | 51 | n | n | 71
O=C(NCc1cccc(Cl)c1)C1CCC(=O)N(CCCN2CCCC2=O)C1 (stereo not drawn) | n | n | n | n | n | n | x
Cc1ccc2c(CN3C(=O)NC(C)(c4ccc5c(c4)OCO5)C3=O)cc(=O)oc2c1 (stereo not drawn) | n | n | n | n | n | n | x
O=C1c2ccccc2NC(c2ccc3c(c2)OCO3)N1O (stereo not drawn) | n | n | n | n | n | n | x
SMILES | HIF-2a block | TROY NFkB inh | Peg3 prom inh | CF NFkB inh | KKLEB tox | TWEAK-Fn14 inh | CF NFkB conf
CN1CCN(C(=O)c2ccc(-c3cccs3)s2)CC1 | n | n | n | n | n | n | x
O=C(Nc1cccc(-c2cnc3ccccc3n2)c1)c1cccc(NC(=O)c2ccco2)c1 | n | n | n | 67 | n | 55 | 108
O=c1c2ccccc2nnn1CSc1ncnc2ccccc12 | n | n | n | 66 | n | n | 41
COc1cc(C)c(S(=O)(=O)Nc2ccc(CC(=O)O)cc2)cc1C | n | n | n | n | n | n | x
O=C(C#Cc1ccccc1)c1ccccc1 | n | n | 100.0 | 99.3 | n | 75.9 | 43.5
CCOc1cccc(-c2nnc3sc(C4CCCCC4)nn23)c1 | n | n | n | 66 | n | n | 85
O=C(NCc1nc(-c2ccc(C(F)(F)F)cc2)no1)Nc1ccc(F)cc1F | n | n | n | n | n | n | x
O=C1NC(=S)N/C1=C\c1cccnc1 | n | n | n | 54.1 | n | 50.4 | 64.2
O=C(O)CCSc1nc2ccccc2n1-c1ccccc1 | n | n | n | 56 | n | n | n
CC(C)(NC(=O)NC(CO)c1ccccc1)c1cccc(C(C)(C)NC(=O)NC(CO)c2ccccc2)c1 (stereo not drawn) | n | n | n | n | n | n | x
CC(C)(O)C#Cc1ccc([C@@H]2C[C@H]3CN(c4ccccc4)C(=O)[C@]34CCCN24)s1 | n | n | 103 | 60 | n | n | 44
c1ccc(C2[C@H]3CN(Cc4cccnc4)[C@H](c4ccccc4)C34CC2(c2ccccc2)C4)cc1 (stereo partly drawn) | n | n | n | 53 | n | n | n
Cc1ccc[n+](CC(=O)Nc2ccc(N(C)C)cc2)c1 | n | n | n | n | n | n | x
COc1nc(Cl)cn(-c2ccc(C)cc2)c1=O | n | n | n | n | n | n | x
CC(C)c1ccc(S(=O)(=O)c2nnn3c2nc(N2CCCCC2)c2ccccc23)cc1 | n | n | n | n | n | n | x
Cc1[nH]nc2c1-c1nc3ccccc3nc1C(C)(C)C2 | n | n | n | 51 | n | n | 54
CCN(CC(=O)Nc1ccc(OC)cc1)C(=O)c1cc(-c2cccs2)nn1-c1ccccc1 | n | n | n | 54.5 | n | n | 51.2
C/C(=N\OCC(=O)OC(C)C(=O)Nc1ccc(C(N)=O)cc1)c1ccc2c(c1)OCO2 (stereo not drawn) | n | n | n | n | n | n | x
COc1cc(CN2CCN(C3CCC3)CC2CCO)cc(OC)c1 (stereo not drawn) | n | n | n | n | n | n | x
O=C(C[C@H]1C=C[C@@H](NC(=O)c2ccncc2)[C@@H](CO)O1)NCC1CC1 | n | x | x | x | x | x | x
COc1cccc(-c2ccc3ncnc(NCc4cc(C)cs4)c3c2)c1 | n | n | n | 71 | n | 77 | 78
Cc1nnc(SCc2ccc([N+](=O)[O-])cc2)[nH]c1=O | n | n | n | n | n | n | x

Bioassay records from PubChem.
